Results published in PubChem BioAssay AID504710 (Sanford-Burnham Center for Chemical Genomics, 2011).
Unmarked numbers belong to inactive results. The source made the active and inactive calls.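 How the source made its calls: active means inhibition reaching about 16% in any single replicate (limit read from the data); inactive means the rest.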

The compounds below were run against Hexokinase HKDC1 (Homo sapiens) (UniProt Q2TB90) (assay: compounds lowering human HKDC1 activity – biochemical, single concentration, confirmation (AID 504710)). Conditions: recombinant HKDC1, G6PDH/diaphorase/resazurin fluorescence; at 20 µM; active compounds read high.
Chain of Hexokinase HKDC1 (Homo sapiens) (Q2TB90 whole entry, looked up): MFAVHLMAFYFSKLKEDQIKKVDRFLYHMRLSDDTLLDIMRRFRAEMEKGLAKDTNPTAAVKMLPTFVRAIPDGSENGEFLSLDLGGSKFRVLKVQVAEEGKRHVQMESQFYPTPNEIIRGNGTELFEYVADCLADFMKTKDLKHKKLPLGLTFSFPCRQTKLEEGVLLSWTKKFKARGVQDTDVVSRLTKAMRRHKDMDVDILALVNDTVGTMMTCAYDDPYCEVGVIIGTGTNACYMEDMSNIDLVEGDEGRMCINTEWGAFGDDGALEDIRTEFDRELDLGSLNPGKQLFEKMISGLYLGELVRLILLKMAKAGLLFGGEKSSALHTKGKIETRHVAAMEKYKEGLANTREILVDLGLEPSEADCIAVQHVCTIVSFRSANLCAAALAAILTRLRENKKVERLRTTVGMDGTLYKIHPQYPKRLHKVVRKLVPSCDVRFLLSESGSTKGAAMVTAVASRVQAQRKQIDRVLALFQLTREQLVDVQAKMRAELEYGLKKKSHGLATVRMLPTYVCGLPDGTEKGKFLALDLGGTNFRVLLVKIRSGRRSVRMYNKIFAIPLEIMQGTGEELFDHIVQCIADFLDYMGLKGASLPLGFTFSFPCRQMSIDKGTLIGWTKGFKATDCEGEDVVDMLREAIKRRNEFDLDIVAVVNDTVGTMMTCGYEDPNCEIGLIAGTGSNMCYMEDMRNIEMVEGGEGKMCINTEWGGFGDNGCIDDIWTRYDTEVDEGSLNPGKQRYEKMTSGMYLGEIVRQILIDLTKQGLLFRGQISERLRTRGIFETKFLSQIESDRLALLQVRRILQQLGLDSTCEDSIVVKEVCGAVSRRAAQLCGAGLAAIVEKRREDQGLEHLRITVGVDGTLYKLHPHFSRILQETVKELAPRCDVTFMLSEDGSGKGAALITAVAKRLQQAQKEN

Question: Which inhibition does the source give for COC(=O)C1CN(C#N)N(c2ccc(Cl)cc2)C12c1ccccc1-c1ccccc12 (stereo not drawn) here?
Answer: Its inhibition is 73.6% (active).

Question: How did the inhibition turn out when O=C1NC(=S)N(c2ccc(F)cc2)C(=O)/C1=C\c1ccoc1 was run?
Answer: The inhibition was 55.2% (active).

Question: For COC(=O)[C@@H]1[C@@H](C(=O)OC)C2(c3ccccc3-c3ccccc32)N(c2ccc(Cl)cc2)N1C#N, which inhibition is on record?
Answer: The inhibition was 43.1% (active).

Question: How did the inhibition turn out when CC(=O)OC1C2(CC3N4C(=O)C5(CO)SSC4(CC31O)C(=O)N5C)OC(C)C(C)(C)C2=O (stereo not drawn) was run?
Answer: The inhibition was -77%.

Question: Which inhibition does the source give for Cc1cc(/C=C2\C(=O)NC(=O)N(c3ccc(Cl)cc3)C2=O)c(C)n1-c1sc2c(c1C#N)CCCC2 here?
Answer: The inhibition was 56.4% (active).

Question: With Cc1cccc(N2C(=O)NC(=O)/C(=C\c3ccc4c(c3)CCCN4Cc3ccccc3)C2=O)c1 as the compound, how does the inhibition read?
Answer: The inhibition was 45.2% (active).

Question: Which inhibition does the source give for CC(=NNC(=S)N1CC2CCC(CC2)C1)c1nccs1 here?
Answer: The inhibition was -42.1%.

Question: With COC(=O)C1=C(C(=O)OC)SC2(S1)C(C(=O)OC)=C(C(=O)OC)Sc1c2ssc1=O as the compound, how does the inhibition read?
Answer: The inhibition was -88.9%.

Question: How did the inhibition turn out when CCN(CC)CCCNC(=O)c1c(O)c2ccccc2n(Cc2ccccc2)c1=O was run?
Answer: The inhibition was -37.1%.

Question: How did the inhibition turn out when Cc1cccc(N2C(=O)NC(=O)/C(=C\c3cc(C)n(-c4sc5c(c4C#N)CCCC5)c3C)C2=O)c1C was run?
Answer: The inhibition was 54.9% (active).

Question: How did the inhibition turn out when Cc1ccc(N2C(=O)NC(=O)/C(=C\c3cc(C)n(-c4sc5c(c4C#N)CCCC5)c3C)C2=O)cc1 was run?
Answer: Its inhibition is 77.3% (active).

Question: COc1cc2c(cc1OC)-c1c(OC)c(OC)c(OC)c3ccnc(c13)C2=O was tested. Which inhibition did it give?
Answer: The inhibition was 57.5% (active).

Question: How did the inhibition turn out when COc1ccc(OC)c(N2C(=O)/C(=C/c3ccco3)C(=O)NC2=S)c1 was run?
Answer: Its inhibition is 77.4% (active).
